Measurements as given in PubChem BioAssay (Tox21).
Inconclusive results are not listed. Entries that show only a call come without a potency. Active and inactive are the calls of the source. The call rests on the fitted dose curve; in most records, active means well fitted activation curve with a large enough effect in the repeat runs; inconclusive means weak or mixed curves; inactive means flat fitted curve, though single readings scatter.

experiment: A CellTox Green Cytotoxicity Assay to monitor cytotoxicity in HEK293 cells - 16 hour (AID 1224888); settings: CellTox Green fluorescence; series mostly up to 76.8 µM; further: nearly all actives have a fitted effect of over 35% in size
Outline: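 Fluorescence from a DNA-binding dye excluded by viable cells was measured repeatedly in the same HEK293 wells (600 cells/well) during continuous compound exposure at 37 C. Each assay gives one read point: 0, 8, 16, 24, 32 or 40 h.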

Structure (SMILES) | Potency
CC1=C(/C=C/C(C)=C/C=C/C(C)=C/CO)C(C)(C)CCC1 | inactive
COC(=O)c1ccccc1O | inactive
Oc1ccc2ccccc2c1N=Nc1ccccc1 | inactive
C[C@@H](O)[C@H]1C(=O)N2C(C(=O)O)=C(S[C@@H]3CN[C@H](C(=O)N(C)C)C3)[C@H](C)[C@H]12 | inactive
C=C1CC[C@H](O)CC1=C/C=C1\CCC[C@]2(C)[C@@H]([C@H](C)/C=C/[C@H](C)C(C)C)CC[C@@H]12 | inactive
CCc1ccc(O)cc1 | inactive
COC(=O)c1ccc(C(=O)OC)cc1 | inactive
OCC#CCO | inactive
CN(C)c1cccc(O)c1 | inactive
COCC(=O)O | inactive
CC1=CC[C@H]2C[C@@H]1C2(C)C | inactive
CC(C)(C)C1CCC(O)CC1 (stereo unspecified) | inactive
O=S(=O)(O)c1cc(S(=O)(=O)O)c2c(N=Nc3ccccc3)c(O)ccc2c1 | inactive
CC#C[C@]1(O)CC[C@H]2[C@@H]3CCC4=CC(=O)CCC4=C3[C@@H](c3ccc(N(C)C)cc3)C[C@@]21C | inactive
S=c1nc[nH]c2nc[nH]c12 | inactive
O=C(Cl)c1c(Cl)c(Cl)c(C(=O)Cl)c(Cl)c1Cl | inactive
Nc1nc2ncc(CNc3ccc(C(=O)N[C@@H](CCC(=O)O)C(=O)O)cc3)nc2c(=O)[nH]1 | inactive
CC1Cc2ccccc2N1NC(=O)c1ccc(Cl)c(S(N)(=O)=O)c1 (stereo unspecified) | inactive
CCCCCCCCCCCCOCC1CO1 (stereo unspecified) | inactive
CC(C)n1c(/C=C/[C@@H](O)C[C@@H](O)CC(=O)O)c(-c2ccc(F)cc2)c2ccccc21 | inactive
NC(=O)NNc1ccccc1 | inactive
